Reference: PubChem BioAssay (NCI)
Compounds without any hit were thinned out: in the full panel of roughly 79,000, 15% have a hit. Unmarked numbers belong to inactive results. Calls of active or inactive are those of the source. Cut-off read from the data, not from the text of the source: active = growth inhibition above about 70%; inactive = the rest.

Assays:
[1] = NCI Yeast Anticancer Drug Screen. Data for the rad50 strain (AID 155);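 note: 0% = growth of vehicle-only cultures of the same strain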; conditions: S. cerevisiae rad50 strain growth inhibition, hits give high values
Outline: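 Compounds were tested on a yeast strain with an engineered DNA damage repair alteration; the reported value is growth inhibition normalised to vehicle treatment.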

[2] = NCI Yeast Anticancer Drug Screen. Data for the mec2-1 strain (AID 157); conditions: S. cerevisiae mec2-1 strain, hits give high values
Outline: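 Readout is yeast growth inhibition, normalised to vehicle-treated controls, in the mec2-1 strain exposed to compound.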

[3] = NCI Yeast Anticancer Drug Screen. Data for the sgs1 mgt1 strain (AID 161);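 note: 0% = growth of cultures given vehicle only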; conditions: S. cerevisiae sgs1 mgt1 strain, hits give high values
Outline: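 Yeast cells carrying a defined DNA-repair defect were exposed to test compounds. Growth inhibition was measured relative to vehicle-treated controls.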

[4] = NCI Yeast Anticancer Drug Screen. Data for the cln2 rad14 strain (AID 165);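 note: 0% = growth equal to vehicle treated cultures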; conditions: S. cerevisiae cln2 rad14 strain, hits give high values
Outline: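 Relative to vehicle controls, growth inhibition of compound-treated cln2 rad14 yeast was recorded.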

[5] = NCI Yeast Anticancer Drug Screen. Data for the bub3 strain (AID 167); conditions: S. cerevisiae bub3 mutant strain, hits give high values
Outline: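 Growth of a checkpoint-deficient yeast mutant is measured after compound exposure. Values represent inhibition relative to vehicle.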

[6] = NCI Yeast Anticancer Drug Screen. Data for the mlh1 rad18 strain (AID 175); conditions: S. cerevisiae mlh1 rad18 strain growth inhibition, hits give high values
Outline: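 Test agents were incubated with a yeast strain of defined genotype (DNA damage repair defect). Inhibition of growth was derived by comparison with vehicle-exposed cultures.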

[7] = at 5.0 µM (retest, dose inferred, filed as 0.5)
[8] = at 50.0 µM (retest, dose inferred, filed as 5.0)

| SMILES | growth inhibition [1, 7] | growth inhibition [1, 8] | growth inhibition ([1]; at 50.0 µM) | growth inhibition [2, 7] | growth inhibition [2, 8] | growth inhibition ([2]; at 50.0 µM) | growth inhibition [3, 7] | growth inhibition [3, 8] | growth inhibition ([3]; at 50.0 µM) | growth inhibition [4, 7] [%] | growth inhibition [4, 8] | growth inhibition ([4]; at 50.0 µM) | growth inhibition [5, 7] | growth inhibition [5, 8] | growth inhibition ([5]; at 50.0 µM) | growth inhibition [6, 7] | growth inhibition [6, 8] | growth inhibition ([6]; at 50.0 µM) |
| --- | --- | --- | --- | --- | --- | --- | --- | --- | --- | --- | --- | --- | --- | --- | --- | --- | --- | --- |
| COc1cc2c(cc1O)C1C(O)C(O)C=C3CCN(C2)C31 (configuration not stated) | 4% | 97% (active) | 85.5% (active) | 4% | 97% (active) | 84.8% (active) | 5% | 96% (active) | 82.5% (active) | 14 | 96% (active) | 84% (active) | 2% | 95% (active) | 85.5% (active) | 3% | 97% (active) | 86.9% (active) |
| Cc1[nH]nc(C(F)(F)F)c1N=NN1CCOCC1 | 62% | 99% (active) | 99.2% (active) | 89% (active) | 99% (active) | 99.7% (active) | 55% | 99% (active) | 99.5% (active) | 47 | 99% (active) | 99.5% (active) | 19% | 99% (active) | 99.4% (active) | 79% (active) | 99% (active) | 99.5% (active) |
| O=[N+]([O-])c1ccc2c(c1)/C(=C/c1ccccc1O)c1ccccc1-2 | 66% | 91% (active) | 92.7% (active) | 81% (active) | 93% (active) | 90.5% (active) | 69% | 92% (active) | 88.5% (active) | 52 | 87% (active) | 84.3% (active) | 42% | 91% (active) | 92% (active) | 89% (active) | 91% (active) | 90.2% (active) |
| CC(C)=CC[P+](CCCCCC[P+](CC=C(C)C)(c1ccccc1)c1ccccc1)(c1ccccc1)c1ccccc1 | -4% | 9% | 31.6% | -1% | 9% | 40.8% | -3% | 27% | 59.5% | -5 | 16% | 4.75% | -3% | 15% | 48.3% | -1% | 27% | 89.2% (active) |
| C/C(=N\NC(=S)N1CCC(O)CC1)c1ccccn1 | 14% | 93% (active) | 99% (active) | 14% | 94% (active) | 99.5% (active) | 40% | 99% (active) | 99.2% (active) | 16 | 95% (active) | 98.2% (active) | 39% | 97% (active) | 98.8% (active) | 28% | 98% (active) | 98.8% (active) |
| CC(C)(C)Oc1ccc(CC(NC(=O)OCC2c3ccccc3-c3ccccc32)C(=O)O)cc1 (configuration not stated) | 9% | 95% (active) | 90.6% (active) | -11% | 97% (active) | 93.2% (active) | -9% | 98% (active) | 90.5% (active) | 33 | 96% (active) | 91.7% (active) | -7% | 97% (active) | 89.2% (active) | -3% | 96% (active) | 90.3% (active) |
| Nc1ccccc1N=Nc1c(S(=O)(=O)O)cc2cc(S(=O)(=O)O)cc(O)c2c1O | 17% | 23% | -24% | 3% | 5% | -10.9% | -3% | 11% | -27.6% | 34 | -10% | 27.9% | 17% | 12% | -33.5% | 5% | 7% | -33.9% |
| Cc1ccccc1SCc1nc2ccccc2c(C)[n+]1[O-] | -3% | 73% (active) | 35.5% | 4% | 63% | 45.2% | 9% | 68% | 58.7% | -1 | 44% | 35% | -1% | 69% | 59% | 42% | 89% (active) | 59.9% |
| N/C(=N\OC(=O)Nc1ccccc1)c1ccccc1 | 7% | 51% | 42.1% | 8% | 40% | 33% | 13% | 70% (active) | 68% | 2 | 38% | 32.2% | -3% | 24% | 11.7% | 4% | 76% (active) | 58.6% |
| Cc1cccc(NC(=O)C(=O)C(C2OC(=O)c3ccccc32)[N+](=O)[O-])c1C (configuration not stated) | 8% | 69% | 85.4% (active) | -24% | 82% (active) | 86.8% (active) | 9% | 75% (active) | 87.7% (active) | 27 | 79% (active) | 90.4% (active) | -13% | 92% (active) | 88.3% (active) | -21% | 89% (active) | 83.3% (active) |
| CCOC(=O)CCC(=O)Oc1ccc2c(c1OC(=O)CCC(=O)OCC)C(=O)c1ccccc1C2=O | 25% | 97% (active) | 87.5% (active) | 11% | 97% (active) | 78.8% (active) | 50% | 98% (active) | 83% (active) | 13 | 97% (active) | 66% | 8% | 96% (active) | 60.5% | 22% | 97% (active) | 95% (active) |
| Cc1c(O)c2c(c(O)c1Br)C(=O)C=CC2=O | 88% (active) | 96% (active) | 70.8% (active) | 93% (active) | 98% (active) | 90.5% (active) | 74% (active) | 98% (active) | 90.5% (active) | 49 | 97% (active) | 87.3% (active) | 98% (active) | 98% (active) | 89.1% (active) | 96% (active) | 97% (active) | 90.8% (active) |
| CC(=O)CC(=O)OCc1ccccc1 | 12% | 97% (active) | 94.5% (active) | 4% | 98% (active) | 97.2% (active) | 1% | 96% (active) | 98% (active) | 4 | 89% (active) | 87.2% (active) | 8% | 98% (active) | 96% (active) | 14% | 98% (active) | 97.7% (active) |
| CCOC(=O)C(=C=C=C(c1ccccc1)c1ccccc1)C(=O)OCC | -3% | 6% | 33.9% | -2% | 17% | 23.5% | -3% | 40% | 78.2% (active) | 0 | 1% | 50.1% | -4% | 6% | 31% | -4% | 6% | 50.5% |
| O=C(OCc1ccccc1)C(O)c1ccccc1 (configuration not stated) | -2% | 16% | 24.1% | 2% | 6% | -7.1% | -1% | 3% | -14.7% | -4 | 1% | 41.1% | -3% | -2% | 18.4% | -1% | 10% | 16.2% |
| CC(C)(C)CC(C)(C)c1ccc(O)c(Cl)c1 | -3% | 93% (active) | 99.1% (active) | -3% | 90% (active) | 76.5% (active) | -2% | 50% | 91.2% (active) | -6 | 86% (active) | 49.9% | -4% | 90% (active) | 78.4% (active) | -4% | 95% (active) | 99.5% (active) |
| CCCc1nc2ccccc2c(=O)n1/N=C/c1ccccc1O | 4% | -5% | 44.2% | -1% | -1% | 47.9% | 4% | -1% | 72.4% (active) | -4 | -2% | 53.8% | -2% | -2% | 82.5% (active) | -2% | 2% | 71% (active) |
| CCOC(=O)CCCCCN | 6% | 8% | -4.55% | 1% | 2% | -7.75% | 1% | 7% | 34.1% | 9 | -2% | -39.5% | 2% | -4% | 1.75% | 5% | 6% | -30.3% |
| c1ccc([P+](CCCCCC[P+](c2ccccc2)(c2ccccc2)c2ccccc2)(c2ccccc2)c2ccccc2)cc1 | 61% | 85% (active) | 81.7% (active) | 46% | 94% (active) | 84.8% (active) | 38% | 97% (active) | 83.3% (active) | 36 | 68% | 78.2% (active) | 43% | 77% (active) | 86.6% (active) | 52% | 94% (active) | 81.7% (active) |
